# Screens: PubChem BioAssay, Broad Institute
# PrP UTR inh: suppresses PrP 5' UTR mRNA reporter expression | cell-based PrP 5' UTR mRNA reporter, plate reader | inhibition, % (concentration not given with the values) | 340,000 compounds, 0.35% hits; in the data active = inhibition above about 52%; note: 0 = median of the neutral control wells
# BioA inh: BioA (M. tuberculosis) enzyme inhibition. purified M. tuberculosis BioA enzyme, plate reader. inhibition, % at 9.99 µM. 360,000 compounds, 0.096% hits; in the data active = inhibition above about 40%
# Yp Topo-I inh: blocks Yersinia pestis topoisomerase I activity; Y. pestis Topo-I cleavage product accumulation, plate reader; 360,000 compounds, 0.064% hits; AID 504884; activity, % at 10 µM; in the data active = activity above about 50%, passing the limit was not always enough
# TcdB GH inh: blocks C. difficile toxin B glycohydrolase activity | TcdB glycohydrolase enzymatic assay, plate reader | inhibition, % at 9.99 µM | 350,000 compounds, 0.24% hits; in the data active = inhibition above about 10%
# Target sequence (P18177 whole entry, looked up): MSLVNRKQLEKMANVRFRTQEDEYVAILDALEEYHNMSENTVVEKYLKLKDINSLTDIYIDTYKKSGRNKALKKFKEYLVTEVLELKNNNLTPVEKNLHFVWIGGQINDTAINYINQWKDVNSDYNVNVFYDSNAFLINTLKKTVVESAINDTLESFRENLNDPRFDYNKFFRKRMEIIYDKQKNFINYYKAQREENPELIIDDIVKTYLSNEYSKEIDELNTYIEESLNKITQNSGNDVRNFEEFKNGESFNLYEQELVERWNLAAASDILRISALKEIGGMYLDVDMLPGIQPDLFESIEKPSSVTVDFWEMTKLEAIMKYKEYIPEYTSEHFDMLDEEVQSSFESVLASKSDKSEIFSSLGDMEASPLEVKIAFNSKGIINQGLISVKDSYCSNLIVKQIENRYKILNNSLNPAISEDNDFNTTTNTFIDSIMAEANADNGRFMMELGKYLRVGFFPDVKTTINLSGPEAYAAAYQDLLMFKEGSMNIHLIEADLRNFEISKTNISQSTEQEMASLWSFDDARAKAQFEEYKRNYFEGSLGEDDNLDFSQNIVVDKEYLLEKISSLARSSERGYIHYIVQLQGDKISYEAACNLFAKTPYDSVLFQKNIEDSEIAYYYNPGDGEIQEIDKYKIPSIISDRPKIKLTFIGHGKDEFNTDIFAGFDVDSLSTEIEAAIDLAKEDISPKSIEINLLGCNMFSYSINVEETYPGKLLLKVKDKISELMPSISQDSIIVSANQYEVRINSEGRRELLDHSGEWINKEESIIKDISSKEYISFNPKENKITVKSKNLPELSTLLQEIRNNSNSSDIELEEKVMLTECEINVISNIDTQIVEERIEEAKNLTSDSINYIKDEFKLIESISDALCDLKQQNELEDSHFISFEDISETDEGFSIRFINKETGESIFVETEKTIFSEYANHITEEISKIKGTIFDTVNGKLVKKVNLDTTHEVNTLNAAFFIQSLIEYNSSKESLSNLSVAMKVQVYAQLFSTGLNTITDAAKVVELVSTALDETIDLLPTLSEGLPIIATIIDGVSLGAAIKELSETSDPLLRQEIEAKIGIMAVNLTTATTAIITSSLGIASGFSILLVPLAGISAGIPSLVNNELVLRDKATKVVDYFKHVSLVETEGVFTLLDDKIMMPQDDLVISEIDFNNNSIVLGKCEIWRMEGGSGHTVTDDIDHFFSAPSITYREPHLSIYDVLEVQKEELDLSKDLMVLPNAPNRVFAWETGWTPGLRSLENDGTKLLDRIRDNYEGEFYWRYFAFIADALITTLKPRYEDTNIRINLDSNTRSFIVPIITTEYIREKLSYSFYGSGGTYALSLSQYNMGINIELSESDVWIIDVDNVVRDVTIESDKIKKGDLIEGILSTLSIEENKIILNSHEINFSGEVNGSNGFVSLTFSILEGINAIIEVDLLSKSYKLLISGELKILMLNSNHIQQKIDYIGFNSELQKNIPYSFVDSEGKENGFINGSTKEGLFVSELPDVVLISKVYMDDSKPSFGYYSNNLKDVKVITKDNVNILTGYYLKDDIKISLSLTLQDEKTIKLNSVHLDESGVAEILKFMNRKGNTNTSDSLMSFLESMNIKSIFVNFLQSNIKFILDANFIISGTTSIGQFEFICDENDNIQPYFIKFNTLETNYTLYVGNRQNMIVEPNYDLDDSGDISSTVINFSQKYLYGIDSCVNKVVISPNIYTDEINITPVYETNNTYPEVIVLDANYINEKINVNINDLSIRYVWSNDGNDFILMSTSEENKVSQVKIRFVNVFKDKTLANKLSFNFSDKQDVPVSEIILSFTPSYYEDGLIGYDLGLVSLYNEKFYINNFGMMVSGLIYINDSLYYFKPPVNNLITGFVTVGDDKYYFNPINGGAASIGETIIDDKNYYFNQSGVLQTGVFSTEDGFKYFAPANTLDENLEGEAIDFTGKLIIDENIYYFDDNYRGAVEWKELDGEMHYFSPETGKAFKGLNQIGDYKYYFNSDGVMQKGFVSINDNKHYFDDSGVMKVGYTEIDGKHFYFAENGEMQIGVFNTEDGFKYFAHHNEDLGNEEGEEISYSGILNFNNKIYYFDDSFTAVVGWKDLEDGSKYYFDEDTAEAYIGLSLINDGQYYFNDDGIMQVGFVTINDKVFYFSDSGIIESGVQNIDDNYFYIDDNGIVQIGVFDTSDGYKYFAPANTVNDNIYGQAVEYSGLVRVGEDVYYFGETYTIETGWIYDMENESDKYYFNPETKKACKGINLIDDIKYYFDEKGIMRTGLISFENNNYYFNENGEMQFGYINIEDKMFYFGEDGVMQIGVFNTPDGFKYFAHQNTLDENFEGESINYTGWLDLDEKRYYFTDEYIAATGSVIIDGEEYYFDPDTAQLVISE
# PrP 5UTR single: prion 5' UTR mRNA inhibition, cherry-pick retest | cell-based prion protein 5' UTR reporter, plate reader | inhibition, % at 2.5 µM | 1,100 compounds, 48% hits | AID 504592 | shares compounds with PrP UTR inh; in the data active = inhibition above about 54%
# Active calls of the source: *; . = no result shown. Compounds with a hit are over-represented: about 0.57% of the library has one in this group of screens.
SMILES,PrP UTR inh,BioA inh,Yp Topo-I inh,TcdB GH inh,PrP 5UTR single
COc1cc(CCC(=O)OCC(N)=O)cc(OC)c1OC,-18,.,3,0,.
Cn1c(=O)[nH]c(=O)c2c1nc(Br)n2Cc1ccc(Cl)cc1,.,1,5,-4,.
COc1ccc(C(=O)NCc2nnc(SC)n2Cc2ccccc2)cc1,54*,.,-3,0,8
COc1ccc2cc(C(N)=O)/c(=N\NC(=O)c3ccccc3)oc2c1,53*,0,1,-1,19
O=C(N/N=C/c1ccncc1)c1cccc(N/N=C/c2ccncc2)c1,72*,.,-7,-3,-2
Oc1ccccc1-c1n[nH]c(-c2ccccc2O)n1,69*,.,-6,0,-40
CCCNC(=O)Nc1ccc2c(c1)C(=O)N(C)C[C@H](OC)[C@@H](C)CN(S(C)(=O)=O)[C@@H](C)CO2,.,.,.,-4,.
COc1cccc(CN2[C@H](CO)[C@@H]3c4ccccc4N(C(=O)c4cccnc4)C[C@@H]32)c1,.,3,.,-6,.
C[C@H]1CN([C@@H](C)CO)S(=O)(=O)c2ccc(C3=CCCCC3)cc2O[C@H]1CN(C)S(=O)(=O)c1cn(C)cn1,.,2,.,-1,.
COc1ccc(Oc2nccc(-c3ccc(F)cc3)c2C#N)cc1,76*,0,5,.,-47
COc1ccc(C2/C(=C(/O)c3ccc(Cl)cc3)C(=O)C(=O)N2CCN2CCOCC2)c(OC)c1 (stereo unspecified),63*,.,5,.,-9
COC(=O)C[C@@H]1C[C@H]2c3cc(NC(=O)CC4CC4)ccc3O[C@H]2[C@H](CO)O1,.,0,.,1,.
Cc1cc(N)n2ncc(-c3ccccc3)c2n1,-132,0,-5,.,.
O=C(/C=C/c1cccs1)Nc1ccc(Br)cn1,61*,.,11,.,84*
O=C(c1cc(S(=O)(=O)NCc2ccco2)ccc1Br)N1CCOCC1,79*,-1,1,-2,13
CO[C@H]1CN(C)C(=O)c2ccc(NC(C)=O)cc2OC[C@@H](C)N(C(=O)C2CC2)C[C@H]1C,.,4,.,1,.
C[C@@H]1O[C@@H](O[C@H]2C[C@@H](O)[C@]3(CO)[C@@H]4C(CC[C@]3(O)C2)[C@@]2(O)CC[C@H](C3COC(=O)C3)[C@@]2(C)C[C@H]4O)[C@H](O)[C@H](O)[C@H]1O (stereo partly specified),48,0,0,0,.
CC(=O)c1ccc(C(=O)N2CCCC(C(=O)c3cc(F)ccc3F)C2)s1 (stereo unspecified),-39,38,-4,-2,.
COc1ccc(C[C@@H]2CCn3cc(nn3)COC[C@H](Cc3ccccc3)NC2=O)cc1,.,.,.,-1,.
OCC1=C[C@@H](O)[C@@H]2C=CO[C@@H](O[C@@H]3O[C@H](CO)[C@@H](O)[C@H](O)[C@H]3O)[C@H]12,65*,1,3,1,4
Cc1nn(-c2cccc(C(F)(F)F)c2)c(Cl)c1/C=N/Nc1cccc(C(=O)O)c1,19,.,3,-5,.
Cc1ccsc1/C=N/Nc1cccc(C(=O)O)c1,72*,.,3,0,68*
CO[C@@H]1CN(C)C(=O)c2ccc(NS(=O)(=O)c3ccccc3C)cc2OC[C@H](C)N(S(C)(=O)=O)C[C@H]1C,.,0,.,1,.
Cc1ccc(C(=O)C[n+]2ccccc2)cc1,64*,-1,6,1,-7
Cc1cc(NC(=O)CSc2nc(-c3ccco3)cc(C(F)(F)F)n2)no1,67*,-1,-1,.,90*
COc1ccc(S(=O)(=O)N(C)C[C@@H]2Oc3ccc(NC(=O)Nc4ccc(F)cc4)cc3C(=O)N([C@H](C)CO)C[C@H]2C)cc1,.,1,.,1,.
